According to PubChem BioAssay:
A number with no mark means an inactive call. For some of these results: Entries with a potency or affinity are not part of this list. Calls of active or inactive are those of the source. Unless noted, how the calls were made is not given here.

Legend:
[1] = antimalarial activity against Dd2 strain (AID 2302;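 active means growth inhibition above 50% at the single 2 µM test dose, taken to imply half-maximal potency below 2 µM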;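 further: 0% = DMSO untreated growth and 100% = chloroquine plus artemisinin killed control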); conditions: P. falciparum Dd2 in RBCs, LDH growth readout, 72 h; at 2 µM; stronger effect = higher value
[2] = human hepatoma cell viability loss – ATP luminescence, cytotoxicity control for P. falciparum antimalarial project, primary screen (AID 2303;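 active means inhibition above 50%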;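 further: 0% = DMSO wells and 100% = digitonin-killed cells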); conditions: HepG2 viability, 24-48 h, at 10 µM, stronger effect = higher value
[3] = target: L-lactate dehydrogenase (Plasmodium falciparum (isolate CDC / Honduras)) (UniProt Q27743); assay: PfLDH activity inhibition – cell lysate, 3D7 strain, counter-screen for P. falciparum growth inhibition project (AID 2304);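 further: 0% = vehicle and 100% = reference inhibitor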; conditions: P. falciparum 3D7 crude extract, LDH APAD/NBT absorbance; at 2 µM; stronger effect = higher value
Chain of L-lactate dehydrogenase (Plasmodium falciparum (isolate CDC / Honduras)) (Q27743 whole entry, looked up): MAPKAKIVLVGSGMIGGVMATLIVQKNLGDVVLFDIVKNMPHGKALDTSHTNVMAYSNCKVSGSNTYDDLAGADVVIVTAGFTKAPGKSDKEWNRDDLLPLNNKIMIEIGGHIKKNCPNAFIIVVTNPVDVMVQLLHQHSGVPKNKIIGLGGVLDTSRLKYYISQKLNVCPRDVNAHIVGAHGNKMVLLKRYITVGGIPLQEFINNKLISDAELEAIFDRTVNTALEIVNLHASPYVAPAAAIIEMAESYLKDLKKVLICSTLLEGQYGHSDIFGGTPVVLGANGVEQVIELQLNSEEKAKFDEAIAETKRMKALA

[4] = inhibition of 3D7 malaria parasite growth – strain 3D7 (AID 2306);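 further: 0% = DMSO wells and 100% = chloroquine plus artemisinin control wells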; conditions: P. falciparum 3D7 erythrocytic growth, LDH absorbance, 72 h; at 2 µM; stronger effect = higher value
[5] = target: Calcium-dependent protein kinase 1 (Plasmodium falciparum (isolate 3D7)) (UniProt P62344); assay: PfCDPK1 kinase inhibitors, biochemical, TCAMS library (AID 1159585; cut-off not given, nearly all actives have IC50 up to about 0.98 µM;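 further: inhibitors leave more ATP so luminescence rises with inhibition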); conditions: recombinant PfCDPK1, Kinase-Glo ATP depletion luminescence
Chain of Calcium-dependent protein kinase 1 (Plasmodium falciparum (isolate 3D7)) (P62344 whole entry, looked up): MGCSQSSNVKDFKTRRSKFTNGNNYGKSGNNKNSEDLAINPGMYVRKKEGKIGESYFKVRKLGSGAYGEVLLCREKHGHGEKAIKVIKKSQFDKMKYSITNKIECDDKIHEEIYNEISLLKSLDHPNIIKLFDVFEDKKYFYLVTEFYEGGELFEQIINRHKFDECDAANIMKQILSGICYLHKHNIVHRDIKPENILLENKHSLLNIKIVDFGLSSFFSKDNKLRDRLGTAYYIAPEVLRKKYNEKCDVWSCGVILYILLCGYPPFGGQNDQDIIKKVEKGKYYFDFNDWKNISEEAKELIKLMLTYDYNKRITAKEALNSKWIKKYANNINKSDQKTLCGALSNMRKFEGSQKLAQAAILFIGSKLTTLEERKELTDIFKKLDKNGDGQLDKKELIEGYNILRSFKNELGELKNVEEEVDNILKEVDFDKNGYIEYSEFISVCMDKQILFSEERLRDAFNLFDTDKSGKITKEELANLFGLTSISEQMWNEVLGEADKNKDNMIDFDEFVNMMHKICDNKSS

[6] = target: Plasmodium falciparum protein kinase 6 (PK6, PF3D7_1337100) (UniProt Q8IDW1); assay: PfPK6 kinase inhibitors, biochemical, TCAMS library (AID 1159586); conditions: recombinant PfPK6, Kinase-Glo ATP depletion luminescence
Chain of Plasmodium falciparum protein kinase 6 (PK6, PF3D7_1337100) (Q8IDW1 1-305): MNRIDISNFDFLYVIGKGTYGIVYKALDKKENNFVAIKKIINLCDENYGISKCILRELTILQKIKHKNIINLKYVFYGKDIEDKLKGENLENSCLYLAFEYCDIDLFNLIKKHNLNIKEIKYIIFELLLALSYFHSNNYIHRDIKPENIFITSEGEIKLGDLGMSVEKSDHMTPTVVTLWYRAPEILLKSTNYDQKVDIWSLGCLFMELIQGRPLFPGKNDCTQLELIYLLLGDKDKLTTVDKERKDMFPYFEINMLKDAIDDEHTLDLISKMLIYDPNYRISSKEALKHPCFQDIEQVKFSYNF

[7] = target: Protein kinase 7 (PK7), Plasmodium falciparum 3D7 (PF3D7_0213400) (UniProt Q7YTF7); assay: inhibition of Plasmodium PK7 catalytic activity – biochemical, TCAMS antimalarial set, Kinase-Glo luminescence (AID 1159587); conditions: recombinant PfPK7, Kinase-Glo ATP depletion luminescence
Chain of Protein kinase 7 (PK7), Plasmodium falciparum 3D7 (PF3D7_0213400) (Q7YTF7 1-343): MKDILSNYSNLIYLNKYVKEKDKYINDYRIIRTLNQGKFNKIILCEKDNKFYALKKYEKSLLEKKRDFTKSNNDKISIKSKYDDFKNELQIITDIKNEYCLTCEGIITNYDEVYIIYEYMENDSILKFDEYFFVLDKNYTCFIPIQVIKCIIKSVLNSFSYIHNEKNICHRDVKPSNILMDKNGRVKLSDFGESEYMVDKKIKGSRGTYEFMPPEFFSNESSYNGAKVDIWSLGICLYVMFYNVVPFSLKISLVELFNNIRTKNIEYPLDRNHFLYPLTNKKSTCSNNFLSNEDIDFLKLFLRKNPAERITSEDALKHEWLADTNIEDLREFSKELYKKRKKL

[8] = target: Calcium-dependent protein kinase 4 (Plasmodium falciparum (isolate 3D7)) (UniProt Q8IBS5); assay: PfCDPK4 kinase inhibitors, biochemical, TCAMS library (AID 1159588; cut-off not given, nearly all actives have IC50 up to about 0.91 µM); conditions: recombinant PfCDPK4, Kinase-Glo ATP depletion luminescence
Chain of Calcium-dependent protein kinase 4 (Plasmodium falciparum (isolate 3D7)) (Q8IBS5 whole entry, looked up): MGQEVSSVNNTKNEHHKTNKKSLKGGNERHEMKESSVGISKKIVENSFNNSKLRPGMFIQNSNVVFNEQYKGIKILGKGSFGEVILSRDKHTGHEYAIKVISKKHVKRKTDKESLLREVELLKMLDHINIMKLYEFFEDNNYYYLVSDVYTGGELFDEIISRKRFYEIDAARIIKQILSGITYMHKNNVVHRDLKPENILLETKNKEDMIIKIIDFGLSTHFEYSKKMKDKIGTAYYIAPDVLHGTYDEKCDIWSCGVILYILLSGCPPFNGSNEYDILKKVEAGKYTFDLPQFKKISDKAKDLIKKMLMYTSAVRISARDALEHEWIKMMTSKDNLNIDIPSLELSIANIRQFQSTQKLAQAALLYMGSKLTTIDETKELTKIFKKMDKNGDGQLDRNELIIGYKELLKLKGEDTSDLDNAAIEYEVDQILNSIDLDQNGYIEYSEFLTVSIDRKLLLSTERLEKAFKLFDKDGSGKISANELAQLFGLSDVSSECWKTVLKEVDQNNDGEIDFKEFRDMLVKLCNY

Compound: Cc1cc(NN=Cc2ccccc2Cl)c2cccc(C)c2n1
- growth inhibition [1]: 98% (active)
- inhibition [2]: 10%
- inhibition [3]: 2%
- growth inhibition [4]: 97% (active)
- outcome [5]: inactive
- outcome [6]: inactive
- outcome [7]: inactive
- outcome [8]: inactive

Compound: CN(C)CCNC(=O)c1ccc(-c2cnc3ccc(NCc4ccc(Cl)c(Cl)c4)nn23)cc1
- growth inhibition [1]: 98% (active)
- inhibition [2]: 60% (active)
- inhibition [3]: -5%
- growth inhibition [4]: 98% (active)
- outcome [5]: inactive
- outcome [6]: inactive
- outcome [7]: inactive
- outcome [8]: inactive

Compound: CCOc1ccccc1CCNC(C)Cc1ccc(C(=O)Nc2ccc(CC(C)NCCc3cccc(Cl)c3)cc2)cc1 (stereo not given)
- growth inhibition [1]: 59% (active)
- inhibition [2]: 100% (active)
- inhibition [3]: -3%
- growth inhibition [4]: 97% (active)
- outcome [5]: inactive
- outcome [6]: inactive
- outcome [7]: inactive
- outcome [8]: inactive

Compound: COc1ccc2ccccc2c1C=NNc1ccnc2cc(Cl)ccc12
- growth inhibition [1]: 94% (active)
- inhibition [2]: 20%
- inhibition [3]: -5%
- growth inhibition [4]: 100% (active)
- outcome [5]: inactive
- outcome [6]: inactive
- outcome [7]: inactive
- outcome [8]: inactive

Compound: O=C(/C=C/c1ccc(Cl)c(Cl)c1)NCCCCCN1CCCN(C(=O)Nc2ccc(Br)cc2)CC1
- growth inhibition [1]: -4%
- inhibition [2]: 38%
- inhibition [3]: 0%
- growth inhibition [4]: 99% (active)
- outcome [5]: inactive
- outcome [6]: inactive
- outcome [7]: inactive
- outcome [8]: inactive

Compound: Cc1cccc(C)c1CNc1ccnc2cc(C#N)ccc12
- growth inhibition [1]: 99% (active)
- inhibition [2]: 20%
- inhibition [3]: -1%
- growth inhibition [4]: 100% (active)
- outcome [5]: inactive
- outcome [6]: inactive
- outcome [7]: inactive
- outcome [8]: inactive

Compound: Oc1ccc(Nc2nc(NCC3CCCO3)c3ccccc3n2)cc1 (stereo not given)
- growth inhibition [1]: 57% (active)
- inhibition [2]: 7%
- inhibition [3]: 4%
- growth inhibition [4]: 103% (active)
- outcome [5]: inactive
- outcome [6]: inactive
- outcome [7]: inactive
- outcome [8]: inactive

Compound: CCOc1cccc(C(=O)Nc2cccc(CN3CCCN(Cc4ccc(O)cc4)CC3)c2)c1
- growth inhibition [1]: 31%
- inhibition [2]: 23%
- inhibition [3]: 1%
- growth inhibition [4]: 91% (active)
- outcome [5]: inactive
- outcome [6]: inactive
- outcome [7]: inactive
- outcome [8]: inactive

Compound: Cc1cc(-c2cc(Cl)ccc2Cl)no1
- growth inhibition [1]: 97% (active)
- inhibition [2]: 36%
- inhibition [3]: -8%
- growth inhibition [4]: 96% (active)
- outcome [5]: inactive
- outcome [6]: inactive
- outcome [7]: inactive
- outcome [8]: inactive

Compound: CC1(C)N=C(N)N=C(N)N1OCCCCOc1ccc(Cl)cc1C1CCCCC1
- growth inhibition [1]: 97% (active)
- inhibition [2]: 56% (active)
- inhibition [3]: 2%
- growth inhibition [4]: 93% (active)
- outcome [5]: inactive
- outcome [6]: inactive
- outcome [7]: inactive
- outcome [8]: inactive

Compound: Cn1nc(-c2ccc(CNC3CCc4ccccc43)cc2)c2cnc(NCCN3CCCC3)nc21 (stereo not given)
- growth inhibition [1]: 17%
- inhibition [2]: 21%
- inhibition [3]: -2%
- growth inhibition [4]: 99% (active)
- outcome [5]: inactive
- outcome [6]: inactive
- outcome [7]: inactive
- outcome [8]: inactive

Compound: c1ccc(Oc2ccc(Nc3ccnc4cc(-c5cccc(CN6CCOCC6)c5)ccc34)cc2)cc1
- growth inhibition [1]: 100% (active)
- inhibition [2]: 14%
- inhibition [3]: -1%
- growth inhibition [4]: 101% (active)
- outcome [5]: inactive
- outcome [6]: inactive
- outcome [7]: inactive
- outcome [8]: inactive

Compound: O=C(Nc1cc(F)cc(F)c1)N[C@H]1CCN(CCCCCNC(=O)[C@@H]2C[C@H]2c2ccc(Cl)c(Cl)c2)C1
- growth inhibition [1]: -4%
- inhibition [2]: 24%
- inhibition [3]: -3%
- growth inhibition [4]: 88% (active)
- outcome [5]: inactive
- outcome [6]: inactive
- outcome [7]: inactive
- outcome [8]: inactive

Compound: CNS(=O)(=O)Cc1ccc(Nc2nccc(Nc3cccc4c3cnn4C(=O)Nc3ccccc3)n2)cc1
- growth inhibition [1]: 5%
- inhibition [2]: 45%
- inhibition [3]: 1%
- growth inhibition [4]: 89% (active)
- outcome [5]: inactive
- outcome [6]: inactive
- outcome [7]: inactive
- outcome [8]: inactive

Compound: Cc1ccc(N/C(N)=N/c2ncccc2OCc2c(F)cccc2Cl)cc1
- growth inhibition [1]: 54% (active)
- inhibition [2]: 78% (active)
- inhibition [3]: -2%
- growth inhibition [4]: 86% (active)
- outcome [5]: inactive
- outcome [6]: inactive
- outcome [7]: inactive
- outcome [8]: inactive

Compound: CCC1(CC)N=C(N)N=C(N)N1OCc1ccc(Cl)c(Cl)c1
- growth inhibition [1]: 49%
- inhibition [2]: 49%
- inhibition [3]: -1%
- growth inhibition [4]: 94% (active)
- outcome [5]: inactive
- outcome [6]: inactive
- outcome [7]: inactive
- outcome [8]: inactive

Compound: COc1ccc2nccc([C@H](O)CN3CCC(NCc4cc(C)c5c(c4)OCCO5)CC3)c2n1
- growth inhibition [1]: 35%
- inhibition [2]: 12%
- inhibition [3]: 3%
- growth inhibition [4]: 96% (active)
- outcome [5]: inactive
- outcome [6]: inactive
- outcome [7]: inactive
- outcome [8]: inactive

Compound: CCN(CCCN1CCCCC1)c1cc(C)nc(Nc2ccc(Cl)cc2C)n1
- growth inhibition [1]: 46%
- inhibition [2]: 44%
- inhibition [3]: 2%
- growth inhibition [4]: 95% (active)
- outcome [5]: inactive
- outcome [6]: inactive
- outcome [7]: inactive
- outcome [8]: inactive

Compound: Cc1cc(NC(=O)N=C(N)N)ccc1Cl
- growth inhibition [1]: 15%
- inhibition [2]: 11%
- inhibition [3]: 2%
- growth inhibition [4]: 100% (active)
- outcome [5]: inactive
- outcome [6]: inactive
- outcome [7]: inactive
- outcome [8]: inactive

Compound: Cc1cc(NN=Cc2ccccc2Cl)c2cc(C(F)(F)F)ccc2n1
- growth inhibition [1]: 75% (active)
- inhibition [2]: -4%
- inhibition [3]: -4%
- growth inhibition [4]: 100% (active)
- outcome [5]: inactive
- outcome [6]: inactive
- outcome [7]: inactive
- outcome [8]: inactive
